Records with an inconclusive call do not appear. Activity calls are given as the source filed them. Rule for the calls, unless noted: active = hit-call score of the fitted dose curve at least 0.9, where 1 is the maximum; inactive = score below 0.9.
How the values were obtained:
[1] = molecular target: Retinoic acid receptor RXR-alpha (Homo sapiens) (UniProt P19793); assay: ATG_RXRa_TRANS: Attagene TRANS-FACTORIAL HepG2 Assay for human Retinoid X Receptor alpha (RXRa) (AID 2283012; active = hit-call score of the fitted dose curve at least 0.9, where 1 is the maximum)
Summary of the method: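 Chimeric NR-GAL4 trans-activation in HepG2, 24 h treatment; reporter transcripts quantified by fluorescence on capillary electrophoresis, analysed for upward change from DMSO.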

[2] = molecular target: human Thyroid Receptor alpha (THRa1), THRA (gene 7067) (UniProt P10827); assay: ATG_THRa1_TRANS: Attagene TRANS-FACTORIAL HepG2 Assay for human Thyroid Receptor alpha (THRa1) (AID 2283014; active = hit-call score of the fitted dose curve at least 0.9, where 1 is the maximum)
Summary of the method: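 Measured here is mRNA from a GAL4-UAS reporter in transfected HepG2 cells carrying a Gal4-fused receptor, 24 h post-dose. DMSO served as negative control and baseline.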

[3] = read-out: E-selectin (Homo sapiens) (UniProt P16581); assay: BSK_3C_Eselectin: BioMAP Diversity Plus: 3C Assay for Eselectin Biomarker Activity (AID 2283015); conditions: primary human endothelial cells (HUVEC); actives raise or lower the signal
Summary of the method: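 Endpoint derived by bidirectional fitting against DMSO vehicle; signal is ELISA-detected E-selectin from primary HUVEC at 24 h post-dosing, with parallel SRB staining (0.1% SRB, 560 nm) flagging cytotoxicity.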

[4] = read-out: Interleukin-1 alpha (IL1a), IL1A (gene 3552); assay: BSK_BE3C_IL1a: BioMAP Diversity Plus: BE3C Assay for Interleukin-1 alpha (IL1a) Biomarker Activity (AID 2283016); conditions: primary human bronchial epithelial cells; actives raise or lower the signal
Summary of the method: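 Measured in human lung primary bronchial epithelial cells: IL-1a by ELISA at 24 h after dosing, with bidirectional fitting against DMSO.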

[5] = read-out: Monocyte Chemoattractant Protein-1 (MCP1), CCL2 (gene 6347); assay: BSK_3C_MCP1: BioMAP Diversity Plus: 3C Assay for Monocyte Chemoattractant Protein-1 (MCP1) Biomarker Activity (AID 2283017); conditions: primary human endothelial cells (HUVEC); actives raise or lower the signal
Summary of the method: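 Using human vascular primary endothelium, researchers measured MCP-1 by ELISA 24 h after treatment, with DMSO serving as negative control for bidirectional fitting.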

[6] = read-out: Monocyte Chemoattractant Protein-1 (MCP1), CCL2 (gene 6347); assay: BSK_4H_MCP1: BioMAP Diversity Plus: 4H Assay for Monocyte Chemoattractant Protein-1 (MCP1) Biomarker Activity (AID 2283018); conditions: primary human endothelial cells (HUVEC); actives raise or lower the signal
Summary of the method: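 Primary human umbilical vein endothelium is exposed to chemical for 24 h before MCP-1 is assayed by ELISA. Concentration-response fitted bidirectionally relative to DMSO.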

[7] = read-out: Human Leukocyte Antigen - DR isotype (HLADR), HLA-DRA (gene 3122); assay: BSK_3C_HLADR: BioMAP Diversity Plus: 3C Assay for Human Leukocyte Antigen - DR isotype (HLADR) Biomarker Activity (AID 2283019); conditions: primary human endothelial cells (HUVEC); actives raise or lower the signal
Summary of the method: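 Compound added to primary HUVEC cultures, 24 h incubation, then HLA-DR determined by ELISA; endpoint derived by bidirectional fitting relative to DMSO negative control.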

[8] = read-out: Interleukin-8 (IL8), CXCL8 (gene 3576); assay: BSK_3C_IL8: BioMAP Diversity Plus: 3C Assay for Interleukin-8 (IL8) Biomarker Activity (AID 2283020); conditions: primary human endothelial cells (HUVEC); actives raise or lower the signal
Summary of the method: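 Using DMSO-treated wells as the baseline, bidirectional curve fitting was applied to ELISA-measured IL-8 from human umbilical vein endothelial cultures sampled 24 h after compound addition.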

[9] = read-out: Monokine induced gamma interferon (MIG), CXCL9 (gene 4283); assay: BSK_3C_MIG: BioMAP Diversity Plus: 3C Assay for Monokine induced gamma interferon (MIG) Biomarker Activity (AID 2283021); conditions: primary human endothelial cells (HUVEC); actives raise or lower the signal
Summary of the method: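 ELISA-measured MIG in dosed HUVEC 3C cultures at 24 h, analysed by bidirectional fitting with DMSO defining baseline activity.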

[10] = molecular target: human Vitamin D Receptor (VDR), VDR (gene 7421) (UniProt P11473); assay: ATG_VDR_TRANS: Attagene TRANS-FACTORIAL HepG2 Assay for human Vitamin D Receptor (VDR) (AID 2283022; active = hit-call score of the fitted dose curve at least 0.9, where 1 is the maximum)
Summary of the method: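 Multiplexed TRANS reporter in HepG2; 24 h treatment; reporter mRNA by RT-PCR plus capillary electrophoresis; upregulation scored relative to DMSO.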

[11] = BSK_3C_SRB: Viability Assessment in the BioMAP Diversity Plus: 3C Assay (AID 2283023); conditions: primary human endothelial cells (HUVEC);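 note: cells read 24 h after compound dosing; fitted both ways against DMSO so a hit may be signal rise or drop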
Summary of the method: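 Overt cytotoxicity is gauged in parallel confluent HUVEC cultures by SRB total-protein staining at the time of biomarker measurement, 24 h after dosing. Gain or loss of signal is fitted versus DMSO.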

[12] = read-out: Matrix Metallopeptidase 1 (MMP1), MMP1 (gene 4312); assay: BSK_BE3C_MMP1: BioMAP Diversity Plus: BE3C Assay for Matrix Metallopeptidase 1 (MMP1) Biomarker Activity (AID 2283024); conditions: primary human bronchial epithelial cells; actives raise or lower the signal
Summary of the method: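 In this multiplexed primary-cell system, human bronchial epithelium received chemicals for 24 h before an ELISA for MMP1. Values reflect bidirectional fits normalised to the DMSO baseline.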

[13] = BSK_3C_Vis: BioMAP Diversity Plus: 3C Assay for Morphology Visualization (AID 2283025); conditions: primary human endothelial cells (HUVEC);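 note: fitted both ways so gain or loss versus DMSO counts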;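 for AC50: light microscopy image of cell morphology used as background control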
Summary of the method: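 Light-microscopy morphology readout, 24 h exposure, human primary umbilical vein endothelium; analysed relative to DMSO with bidirectional fitting.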

[14] = read-out: Pselectin, SELP (gene 6403); assay: BSK_4H_Pselectin: BioMAP Diversity Plus: 4H Assay for Pselectin Biomarker Activity (AID 2283026); conditions: primary human endothelial cells (HUVEC); actives raise or lower the signal
Summary of the method: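 Bidirectional fits against DMSO gave the endpoint. Cells: primary human umbilical vein endothelium, chemical-treated for 24 h before ELISA detection of P-selectin.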

[15] = BSK_4H_SRB: Viability Assessment in the BioMAP Diversity Plus: 4H Assay (AID 2283027); conditions: primary human endothelial cells (HUVEC);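 note: cells exposed to compound for 24 h before staining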;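 for AC50: curves fitted both ways versus DMSO so AC50 may be loss or gain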
Summary of the method: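 Cytotoxicity readout: sulforhodamine B (0.1%) staining of total protein after 10% TCA fixation, measured at 560 nm in human umbilical vein endothelium at 24 h. DMSO set the baseline; fitting was bidirectional.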

[16] = BSK_BE3C_SRB: Viability Assessment in the BioMAP Diversity Plus: BE3C Assay (AID 2283028); conditions: primary human bronchial epithelial cells
Summary of the method: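 SRB total-protein staining (0.1%, after TCA fixation) of chemically dosed human bronchial epithelial primary cells at 24 h; DMSO serves as the negative control for bidirectional curve fitting.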

[17] = read-out: Thrombomodulin, THBD (gene 7056); assay: BSK_3C_Thrombomodulin: BioMAP Diversity Plus: 3C Assay for Thrombomodulin Biomarker Activity (AID 2283029); conditions: primary human endothelial cells (HUVEC); actives raise or lower the signal
Summary of the method: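 In a multiplexed primary-cell system, human umbilical vein endothelium received chemical and was assayed 24 h later for thrombomodulin by ELISA. Parallel cultures were SRB-stained (0.1% SRB after 10% TCA fixation, read at 560 nm) to flag cytotoxicity.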

[18] = read-out: Urokinase-type plasminogen activator receptor (uPAR), PLAUR (gene 5329); assay: BSK_4H_uPAR: BioMAP Diversity Plus: 4H Assay for Urokinase-type plasminogen activator receptor (uPAR) Biomarker Activity (AID 2283030); conditions: primary human endothelial cells (HUVEC); actives raise or lower the signal
Summary of the method: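 Endpoint derived via bidirectional curve fitting against DMSO baseline; readout was ELISA detection of uPAR on umbilical vein endothelial cells at 24 h post-treatment, with SRB-stained parallel cultures assessing cytotoxicity.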

[19] = read-out: Vascular endothelial growth factor receptor 2 (Homo sapiens) (UniProt P35968); assay: BSK_4H_VEGFRII: BioMAP Diversity Plus: 4H Assay for Vascular endothelial growth factor receptor 2 (VEGFR2) Biomarker Activity (AID 2283031); conditions: primary human endothelial cells (HUVEC); actives raise or lower the signal;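 for AC50: cell-surface VEGFR2 protein level quantified by ELISA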
Summary of the method: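 In this multiplexed HUVEC system, biomarker ELISA was performed after 24 h chemical exposure. Parallel SRB staining (TCA fixation, 560 nm) tracked cytotoxicity; DMSO served as baseline.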

[20] = molecular target: human Retinoid X Receptor beta (RXRb), RXRB (gene 6257) (UniProt P28702); assay: ATG_RXRb_TRANS: Attagene TRANS-FACTORIAL HepG2 Assay for human Retinoid X Receptor beta (RXRb) (AID 2283013; active = hit-call score of the fitted dose curve at least 0.9, where 1 is the maximum)
Summary of the method: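 After a 24 h incubation with test chemical, transfected HepG2 cells carrying NR-Gal4 fusions and GAL4-UAS reporter transcription units yield RNA whose reporter cDNA is FAM-labelled, HpaI-cut and sized by capillary electrophoresis; increases over DMSO are scored.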

Measured: AC50

Chain of human Retinoid X Receptor beta (RXRb), RXRB (gene 6257) (P28702 whole entry, looked up, the tested form may be a part): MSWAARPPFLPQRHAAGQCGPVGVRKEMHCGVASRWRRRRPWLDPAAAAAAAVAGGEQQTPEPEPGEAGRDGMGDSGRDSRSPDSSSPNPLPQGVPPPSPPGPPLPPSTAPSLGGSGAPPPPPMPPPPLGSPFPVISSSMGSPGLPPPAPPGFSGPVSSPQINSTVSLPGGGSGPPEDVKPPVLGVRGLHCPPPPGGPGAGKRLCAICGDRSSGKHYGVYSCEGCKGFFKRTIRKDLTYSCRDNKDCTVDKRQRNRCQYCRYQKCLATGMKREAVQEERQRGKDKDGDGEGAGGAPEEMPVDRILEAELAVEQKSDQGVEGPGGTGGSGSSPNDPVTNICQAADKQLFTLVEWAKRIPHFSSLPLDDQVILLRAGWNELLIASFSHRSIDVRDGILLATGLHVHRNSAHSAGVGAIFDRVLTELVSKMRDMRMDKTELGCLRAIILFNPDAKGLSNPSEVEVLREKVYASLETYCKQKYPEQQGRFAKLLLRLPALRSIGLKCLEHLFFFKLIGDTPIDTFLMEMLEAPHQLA
Chain of human Vitamin D Receptor (VDR), VDR (gene 7421) (P11473 whole entry, looked up): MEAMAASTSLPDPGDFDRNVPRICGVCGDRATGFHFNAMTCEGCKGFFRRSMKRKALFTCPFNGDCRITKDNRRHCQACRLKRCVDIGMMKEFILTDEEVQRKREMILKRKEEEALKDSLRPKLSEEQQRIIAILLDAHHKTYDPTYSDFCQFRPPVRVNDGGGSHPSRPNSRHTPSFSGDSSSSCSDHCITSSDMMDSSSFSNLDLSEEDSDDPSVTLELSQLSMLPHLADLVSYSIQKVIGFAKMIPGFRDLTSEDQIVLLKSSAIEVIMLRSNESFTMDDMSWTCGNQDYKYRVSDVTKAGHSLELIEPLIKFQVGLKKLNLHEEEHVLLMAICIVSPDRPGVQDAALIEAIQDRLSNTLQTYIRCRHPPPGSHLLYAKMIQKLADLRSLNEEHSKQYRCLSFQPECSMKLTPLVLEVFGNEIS
Chain of human Thyroid Receptor alpha (THRa1), THRA (gene 7067) (P10827 whole entry, looked up, the tested form may be a part): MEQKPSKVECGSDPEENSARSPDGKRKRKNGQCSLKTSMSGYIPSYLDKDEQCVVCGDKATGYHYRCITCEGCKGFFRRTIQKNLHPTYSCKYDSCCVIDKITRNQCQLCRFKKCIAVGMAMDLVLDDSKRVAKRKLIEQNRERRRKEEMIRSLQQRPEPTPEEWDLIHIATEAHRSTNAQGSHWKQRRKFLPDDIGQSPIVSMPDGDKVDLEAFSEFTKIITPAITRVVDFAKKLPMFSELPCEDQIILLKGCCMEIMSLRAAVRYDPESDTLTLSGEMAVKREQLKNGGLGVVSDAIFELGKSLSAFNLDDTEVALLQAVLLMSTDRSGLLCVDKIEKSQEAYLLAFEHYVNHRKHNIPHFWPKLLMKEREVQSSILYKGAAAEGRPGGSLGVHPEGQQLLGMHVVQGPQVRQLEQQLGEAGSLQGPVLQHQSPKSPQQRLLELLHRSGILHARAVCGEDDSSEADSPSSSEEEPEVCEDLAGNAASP
Chain of E-selectin (Homo sapiens) (P16581 whole entry, looked up): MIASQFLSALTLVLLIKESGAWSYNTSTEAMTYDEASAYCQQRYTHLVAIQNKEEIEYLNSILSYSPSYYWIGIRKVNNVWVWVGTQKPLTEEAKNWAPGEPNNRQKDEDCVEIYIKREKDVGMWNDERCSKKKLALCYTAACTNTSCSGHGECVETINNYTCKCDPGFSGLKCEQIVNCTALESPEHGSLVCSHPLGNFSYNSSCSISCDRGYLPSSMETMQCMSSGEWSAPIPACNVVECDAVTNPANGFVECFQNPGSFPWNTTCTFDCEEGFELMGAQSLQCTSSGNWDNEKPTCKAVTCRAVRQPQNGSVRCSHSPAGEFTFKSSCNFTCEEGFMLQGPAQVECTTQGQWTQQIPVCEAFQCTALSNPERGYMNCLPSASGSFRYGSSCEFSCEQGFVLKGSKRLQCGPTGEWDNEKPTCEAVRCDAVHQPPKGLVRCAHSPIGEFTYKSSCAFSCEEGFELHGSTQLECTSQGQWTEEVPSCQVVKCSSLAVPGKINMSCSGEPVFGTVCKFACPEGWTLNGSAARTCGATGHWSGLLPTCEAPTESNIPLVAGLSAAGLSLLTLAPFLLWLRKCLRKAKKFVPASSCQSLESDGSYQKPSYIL
Chain of Retinoic acid receptor RXR-alpha (Homo sapiens) (P19793 whole entry, looked up, the tested form may be a part): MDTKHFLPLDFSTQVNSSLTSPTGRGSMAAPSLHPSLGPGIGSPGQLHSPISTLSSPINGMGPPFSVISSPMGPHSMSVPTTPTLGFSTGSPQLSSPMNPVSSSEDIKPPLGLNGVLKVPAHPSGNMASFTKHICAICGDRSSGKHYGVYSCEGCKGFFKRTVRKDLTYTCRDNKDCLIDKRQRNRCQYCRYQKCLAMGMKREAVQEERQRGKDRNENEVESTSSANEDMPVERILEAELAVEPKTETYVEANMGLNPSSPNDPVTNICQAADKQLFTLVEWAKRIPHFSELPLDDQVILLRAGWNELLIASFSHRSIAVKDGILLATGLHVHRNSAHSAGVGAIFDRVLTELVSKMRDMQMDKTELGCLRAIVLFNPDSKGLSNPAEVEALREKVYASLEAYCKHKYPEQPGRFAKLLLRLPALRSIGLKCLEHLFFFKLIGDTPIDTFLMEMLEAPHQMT

C#C[C@]1(O)CC[C@H]2[C@@H]3CCC4=CC(=O)CC[C@]4(C)[C@H]3CC[C@@]21C
inactive: [1] | [2]

Cc1ccccc1OP(=O)(Oc1ccccc1)Oc1ccccc1
active: [3] 20 µM | [4] 6.89 µM | [5] 31 µM | [6] 20 µM | [7] 30.4 µM | [8] 20 µM | [11] 35.8 µM | [12] 6.66 µM | [13] 11.6 µM | [14] 20 µM | [15] 20 µM | [18] 32.2 µM | [19] 20 µM
inactive: [1] | [2] | [9] | [10] | [16] | [17]

C[C@@H]1O[C@@H](O[C@H]2C[C@@H](O)[C@]3(CO)[C@H]4[C@H](O)C[C@]5(C)[C@@H](C6=CC(=O)OC6)CC[C@]5(O)[C@@H]4CC[C@]3(O)C2)[C@H](O)[C@H](O)[C@H]1O
inactive: [1] | [2]

CN(C)[C@@H]1C(=O)C(C(N)=O)=C(O)[C@@]2(O)C(=O)C3=C(O)c4c(O)ccc(Cl)c4[C@@](C)(O)[C@H]3C[C@@H]12
inactive: [1] | [2] | [10]

OC[P+](CO)(CO)CO
inactive: [1] | [2] | [10]

CC(O)(CS(=O)(=O)c1ccc(F)cc1)C(=O)Nc1ccc(C#N)c(C(F)(F)F)c1 (stereo unspecified)
inactive: [1] | [2]

C[N+](C)(C)Cc1ccccc1
inactive: [1] | [2] | [10]

CCCCOC(C)=O
inactive: [1] | [2]

O=c1[nH]c2ccccc2n1C1CCN(CCCC(c2ccc(F)cc2)c2ccc(F)cc2)CC1
inactive: [1] | [10]

OC(c1ccc(Cl)cc1)(c1ccc(Cl)cc1)c1cccnc1
inactive: [1] | [10]

CCCCN(CCCC)C(=S)[S-].CCCCN(CCCC)C(=S)[S-].[Ni+2]
inactive: [20] | [2] | [3] | [4] | [5] | [6] | [7] | [8] | [9] | [11] | [12] | [13] | [14] | [15] | [16] | [17] | [18]

CN(C)CCN(C)C
inactive: [20] | [2] | [10]

OC[C@@H](O)[C@H]1O[C@@H]2O[C@H](C(Cl)(Cl)Cl)O[C@@H]2[C@H]1O
inactive: [20]

CCNc1nc(NCC)nc(SC)n1
inactive: [20] | [2] | [10]

CCOP(=S)(OCC)SCS(=O)(=O)C(C)(C)C
inactive: [20] | [3] | [4] | [5] | [6] | [7] | [8] | [9] | [10] | [11] | [12] | [13] | [14] | [15] | [16] | [17] | [18] | [19]

C[C@]12CC[C@@H](O)C[C@@H]1CC[C@@H]1[C@@H]2CC[C@]2(C)C(=O)CC[C@@H]12
inactive: [20] | [3] | [4] | [5] | [6] | [7] | [8] | [9] | [10] | [11] | [12] | [13] | [14] | [15] | [16] | [17] | [18] | [19]

COc1ccc([N+](=O)[O-])cc1O
inactive: [20] | [2]

CC(C)=CC1C(C(=O)OCc2cccc(Oc3ccccc3)c2)C1(C)C (stereo unspecified)
inactive: [20] | [4] | [5] | [8] | [9] | [10] | [12] | [14] | [15] | [16] | [17] | [18] | [19]
active: [3] 2.62 µM | [6] 20 µM | [7] 20 µM | [11] 26.7 µM | [13] 37.6 µM

CCOP(=O)(OCC)SCCSCC
inactive: [20] | [2] | [3] | [4] | [5] | [6] | [7] | [8] | [9] | [11] | [12] | [13] | [14] | [15] | [16] | [17] | [18] | [19]

Clc1cccc(Cl)c1
inactive: [20] | [2] | [3] | [4] | [5] | [6] | [7] | [8] | [9] | [10] | [11] | [12] | [13] | [14] | [15] | [16] | [17] | [18] | [19]

CCOP(=S)(OCC)SCSc1cc(Cl)ccc1Cl
inactive: [2] | [10]
active: [20] 25.5 µM

C=CC(=O)OCC(COC(=O)C=C)(COC(=O)C=C)COC(=O)C=C
inactive: [2]
active: [20] 100 µM

COC(F)(C(F)(F)C(F)(F)F)C(F)(C(F)(F)F)C(F)(F)F (stereo unspecified)
inactive: [20] | [2] | [10]

CCCSP(=S)(OCC)Oc1ccc(SC)cc1 (stereo unspecified)
inactive: [20]

CC1(C)[C@H](/C=C2\CCSC2=O)[C@@H]1C(=O)OCc1coc(Cc2ccccc2)c1
inactive: [20]

c1ccc2sc(SNC3CCCCC3)nc2c1
inactive: [20] | [2] | [3] | [4] | [5] | [6] | [8] | [9] | [10] | [11] | [12] | [13] | [14] | [15] | [16] | [17] | [18] | [19]
active: [7] 29.3 µM
